Data as given in PubChem BioAssay (NCATS).
Inconclusive results are not listed. Calls of active or inactive are those of the source. Unless noted, calls follow the shape of the full dose curve.

How the values were obtained:
[1] = biological target: Bile acid receptor (Homo sapiens) (UniProt Q96RI1); assay: qHTS assay for small molecule antagonists of farnesoid X receptor signaling (AID 588526); also: potency is read from the fitted curve at half-maximal effect
Procedure, shortened: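 Antagonist mode: titrated compounds tested against chenodeoxycholic acid stimulation (normalized to 50 uM CDCA and DMSO) in GeneBLAzer HEK293T cells for 16 h. Beta-lactamase read by CCF4 fluorescence; IC50 from Hill fits.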

[2] = biological target: Bile acid receptor (Homo sapiens) (UniProt Q96RI1); assay: qHTS assay for small molecule agonists of farnesoid X receptor signaling (AID 588527); settings: HEK293T FXR-UAS-bla, beta-lactamase ratio, 16 h; activation: stronger effect = higher value;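 also: series mostly up to about 77 µM; 0% = vehicle basal and 100% = reference agonist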
Procedure, shortened: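 FXR-UAS-bla HEK293T cells (10% dialyzed FBS) preincubated 5-7 h at 37 C, then compounds at up to 92 uM for 16 h at 37 C. CCF4 beta-lactamase read-out after 2 h RT. Normalized to chenodeoxycholic acid (100 uM) and DMSO; Hill fit gave EC50 and efficacy.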

[3] = biological target: Glucocorticoid receptor (Homo sapiens) (UniProt P04150); assay: qHTS assay for small molecule agonists of glucocorticoid receptor signaling (AID 588532; active = well fitted curve in the direction sought with a large enough effect in the signal ratio, with a control signal flat; the % refers to the signal ratio;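 also: 100% = dexamethasone at 0.1 µM and 0% = DMSO only wells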); settings: HeLa MMTV-bla, beta-lactamase ratio, agonist, 18 h; activation: stronger effect = higher value, percent of dexamethasone control, DMSO zero
Sequence of Glucocorticoid receptor (Homo sapiens) (P04150 whole entry, looked up): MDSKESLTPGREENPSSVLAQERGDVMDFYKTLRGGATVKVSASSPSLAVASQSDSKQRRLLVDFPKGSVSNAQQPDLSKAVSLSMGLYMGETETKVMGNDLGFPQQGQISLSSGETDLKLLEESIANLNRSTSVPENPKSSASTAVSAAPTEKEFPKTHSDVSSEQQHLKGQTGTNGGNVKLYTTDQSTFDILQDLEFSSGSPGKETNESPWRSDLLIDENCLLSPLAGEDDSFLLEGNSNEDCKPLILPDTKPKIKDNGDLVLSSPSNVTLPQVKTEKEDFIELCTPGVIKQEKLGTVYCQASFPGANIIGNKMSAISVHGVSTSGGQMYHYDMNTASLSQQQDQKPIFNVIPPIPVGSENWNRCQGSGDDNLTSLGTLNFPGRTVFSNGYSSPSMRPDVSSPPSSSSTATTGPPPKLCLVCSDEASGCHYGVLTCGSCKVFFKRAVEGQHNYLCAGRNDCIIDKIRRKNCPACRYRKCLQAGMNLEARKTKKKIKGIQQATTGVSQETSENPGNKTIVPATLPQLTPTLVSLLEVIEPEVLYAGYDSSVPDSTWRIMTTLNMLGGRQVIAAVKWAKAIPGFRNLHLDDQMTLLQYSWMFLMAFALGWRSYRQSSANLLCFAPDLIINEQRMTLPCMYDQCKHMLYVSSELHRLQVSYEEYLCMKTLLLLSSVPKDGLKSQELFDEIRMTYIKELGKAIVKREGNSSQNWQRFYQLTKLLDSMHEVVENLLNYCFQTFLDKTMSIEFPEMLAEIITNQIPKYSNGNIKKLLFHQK
Procedure, shortened: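 MMTV-bla HeLa beta-lactamase reporter cells in 1% charcoal/dextran FBS medium, compounds up to 92 uM for 18 h at 37 C, CCF4 readout; normalized to 0.1 uM dexamethasone (100%), EC50 and efficacy from Hill fits.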

[4] = biological target: Glucocorticoid receptor (Homo sapiens) (UniProt P04150); assay: qHTS assay for small molecule antagonists of glucocorticoid receptor signaling (AID 588533; active = well fitted inhibition curve with a large enough effect in the signal ratio, with a control signal flat, not every such curve was filed as active; the % refers to the signal ratio; also: % is scaled to controls: 0 for no effect and ±100 for the full control effect)
Procedure, shortened: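 Antagonist-mode qHTS: compound titrations added to GRE-bla HeLa cells, then dexamethasone 2 nM final; 18 h, 37 C. CCF4 FRET fluorescence normalized to dexamethasone and DMSO; IC50 from Hill fit.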

[5] = biological target: Peroxisome proliferator-activated receptor delta (Homo sapiens) (UniProt Q03181); assay: qHTS assay for small molecule agonists of peroxisome proliferator-activated receptor delta signaling (AID 588534);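 also: 0% = DMSO basal wells and 100% = positive control agonist at 10 µM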
Sequence of Peroxisome proliferator-activated receptor delta (Homo sapiens) (Q03181 whole entry, looked up): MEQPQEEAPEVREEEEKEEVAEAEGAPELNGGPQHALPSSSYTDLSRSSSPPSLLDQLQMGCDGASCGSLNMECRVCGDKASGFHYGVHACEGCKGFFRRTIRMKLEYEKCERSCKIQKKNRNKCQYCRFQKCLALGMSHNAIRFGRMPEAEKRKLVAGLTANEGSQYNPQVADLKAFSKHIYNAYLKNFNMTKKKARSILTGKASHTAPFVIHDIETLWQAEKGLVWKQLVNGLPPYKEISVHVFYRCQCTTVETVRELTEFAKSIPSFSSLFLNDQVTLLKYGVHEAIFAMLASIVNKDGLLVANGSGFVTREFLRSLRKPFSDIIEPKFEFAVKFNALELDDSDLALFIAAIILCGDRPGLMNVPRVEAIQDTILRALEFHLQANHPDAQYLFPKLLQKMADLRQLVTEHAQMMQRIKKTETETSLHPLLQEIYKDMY
Procedure, shortened: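 Agonist-mode beta-lactamase reporter readout (CCF4 dye, 2 h at RT) after 18 h at 37 °C exposure to a titration; Hill-equation fitting gave EC50 and maximal response.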

[6] = qHTS assay for small molecule antagonists of peroxisome proliferator-activated receptor delta signaling (AID 588535; active = well fitted inhibition curve with a large enough effect in the signal ratio, with a control signal flat, not every such curve was filed as active; the % refers to the signal ratio;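 as to max response: cells co-treated with a PPAR-delta agonist as stimulator during compound exposure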); settings: HEK293T PPARd-UAS-bla, beta-lactamase FRET ratio, 18 h; 460 nm channel
Procedure, shortened: (§1)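 Fluorescence from CCF4-loaded GeneBLAzer PPAR-delta-UAS-bla HEK293T cells (2 hrs RT loading) quantified reporter inhibition after an 18 hr, 37 C compound exposure across a titration.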

[7] = biological target: Peroxisome proliferator-activated receptor delta (Homo sapiens) (UniProt Q03181); assay: as above
Procedure, shortened: as §1

[8] = biological target: Peroxisome proliferator-activated receptor gamma (Homo sapiens) (UniProt P37231); assay: qHTS assay for small molecule agonists of peroxisome proliferator-activated receptor gamma signaling (AID 588536; active = well fitted curve in the direction sought with a large enough effect in the signal ratio, with a control signal flat, not every such curve was filed as active; the % refers to the signal ratio;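 also: 0% = DMSO basal wells and 100% = rosiglitazone at 2 µM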)
Sequence of Peroxisome proliferator-activated receptor gamma (Homo sapiens) (P37231 whole entry, looked up): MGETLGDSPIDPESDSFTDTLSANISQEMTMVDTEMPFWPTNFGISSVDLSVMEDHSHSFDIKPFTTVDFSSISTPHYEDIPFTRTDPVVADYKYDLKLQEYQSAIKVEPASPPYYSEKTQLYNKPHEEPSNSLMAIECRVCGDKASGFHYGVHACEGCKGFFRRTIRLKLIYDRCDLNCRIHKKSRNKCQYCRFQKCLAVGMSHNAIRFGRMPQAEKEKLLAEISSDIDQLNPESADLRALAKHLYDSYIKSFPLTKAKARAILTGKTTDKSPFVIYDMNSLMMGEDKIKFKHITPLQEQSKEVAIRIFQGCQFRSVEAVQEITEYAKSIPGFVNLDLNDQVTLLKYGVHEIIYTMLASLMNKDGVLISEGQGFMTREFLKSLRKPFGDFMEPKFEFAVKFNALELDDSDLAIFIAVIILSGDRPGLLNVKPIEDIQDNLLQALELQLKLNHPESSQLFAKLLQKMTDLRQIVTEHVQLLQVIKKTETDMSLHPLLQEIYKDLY
Procedure, shortened: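 Cells were plated and held 6–6.5 h at 37 C, then compounds were added as a titration series. After a further 16 h, CCF4 dye was loaded for 2 h at room temperature and emission at 460/530 nm recorded.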

[9] = biological target: Vitamin D3 receptor (Homo sapiens) (UniProt P11473); assay: qHTS assay for small molecule antagonists of vitamin D receptor signaling (AID 588541);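 also: receptor activated by calcitriol during compound treatment; series mostly up to about 77 µM; % is scaled to controls: 0 for no effect and ±100 for the full control effect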
Sequence of Vitamin D3 receptor (Homo sapiens) (P11473 whole entry, looked up): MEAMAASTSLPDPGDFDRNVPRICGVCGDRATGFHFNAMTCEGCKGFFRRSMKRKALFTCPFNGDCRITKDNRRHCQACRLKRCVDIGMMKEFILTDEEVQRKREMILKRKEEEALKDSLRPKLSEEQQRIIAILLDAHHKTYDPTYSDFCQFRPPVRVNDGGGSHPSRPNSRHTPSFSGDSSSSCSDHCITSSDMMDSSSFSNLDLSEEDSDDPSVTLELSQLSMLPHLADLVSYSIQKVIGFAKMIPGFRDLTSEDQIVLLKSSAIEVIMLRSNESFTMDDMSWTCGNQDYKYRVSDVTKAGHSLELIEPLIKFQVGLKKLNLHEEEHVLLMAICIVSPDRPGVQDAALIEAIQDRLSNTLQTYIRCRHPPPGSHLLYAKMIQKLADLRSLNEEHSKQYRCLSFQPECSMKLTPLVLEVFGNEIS
Procedure, shortened: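 VDR-UAS-bla HEK293T cells in 2% charcoal-stripped FBS were stimulated with 1-alpha,25-dihydroxyvitamin D3 (3 nM final) plus compound for 16 h at 37 C. The beta-lactamase CCF4 readout was normalized to 50 nM agonist and DMSO, and Hill fits gave IC50.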

[10] = biological target: Vitamin D3 receptor (Homo sapiens) (UniProt P11473); assay: qHTS assay for small molecule agonists of vitamin D receptor signaling (AID 588543);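 also: 0% = DMSO basal and 100% = reference agonist control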
Procedure, shortened: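 β-lactamase reporter, VDR-UAS-bla HEK293T, agonist mode. Cells plated 5 h at 37 °C, compound titration 16 h at 37 °C, CCF4 dye 2 h RT, ratio 460/530 nm. Hill fit → EC50, efficacy vs 50 nM 1α,25-(OH)2D3.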

[11] = qHTS assay for small molecule agonists of retinoid X receptor alpha signaling (AID 588544); settings: HEK293T RXRa-UAS-bla, beta-lactamase reporter, 18 h; 530 nm emission;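 as to activation: 0% = DMSO basal wells and 100% = reference agonist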
[12] = biological target: Retinoic acid receptor RXR-alpha (Homo sapiens) (UniProt P19793); assay: as above
Sequence of Retinoic acid receptor RXR-alpha (Homo sapiens) (P19793 whole entry, looked up): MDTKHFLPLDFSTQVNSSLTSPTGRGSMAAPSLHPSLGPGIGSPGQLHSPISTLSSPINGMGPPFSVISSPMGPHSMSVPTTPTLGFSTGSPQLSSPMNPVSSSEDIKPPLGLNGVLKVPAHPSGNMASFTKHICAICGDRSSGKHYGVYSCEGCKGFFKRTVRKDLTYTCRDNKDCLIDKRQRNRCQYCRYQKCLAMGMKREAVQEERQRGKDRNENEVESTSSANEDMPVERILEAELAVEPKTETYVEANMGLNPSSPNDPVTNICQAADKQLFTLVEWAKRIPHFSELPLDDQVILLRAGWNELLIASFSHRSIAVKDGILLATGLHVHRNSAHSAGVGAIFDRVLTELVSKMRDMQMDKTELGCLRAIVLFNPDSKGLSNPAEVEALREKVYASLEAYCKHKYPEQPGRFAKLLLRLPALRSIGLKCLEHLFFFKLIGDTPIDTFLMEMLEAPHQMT

[13] = biological target: Thyroid hormone receptor beta (Homo sapiens) (UniProt P10828); assay: qHTS assay for small molecule agonists of thyroid hormone receptor beta signaling (AID 588545);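 also: 0% = DMSO only and 100% = 10 nM T3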
Sequence of Thyroid hormone receptor beta (Homo sapiens) (P10828 whole entry, looked up): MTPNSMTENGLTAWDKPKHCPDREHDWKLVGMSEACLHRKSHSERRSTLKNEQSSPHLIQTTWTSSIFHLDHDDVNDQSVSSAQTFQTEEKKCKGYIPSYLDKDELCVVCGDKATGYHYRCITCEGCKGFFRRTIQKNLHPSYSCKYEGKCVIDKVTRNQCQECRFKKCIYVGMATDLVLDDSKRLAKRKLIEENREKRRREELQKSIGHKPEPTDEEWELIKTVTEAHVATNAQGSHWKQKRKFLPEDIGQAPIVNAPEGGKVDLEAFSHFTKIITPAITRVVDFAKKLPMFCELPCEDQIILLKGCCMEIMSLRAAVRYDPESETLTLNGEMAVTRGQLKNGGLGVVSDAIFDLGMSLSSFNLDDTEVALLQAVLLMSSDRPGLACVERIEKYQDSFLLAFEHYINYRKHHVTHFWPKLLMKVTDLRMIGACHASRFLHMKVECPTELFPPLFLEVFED
Procedure, shortened: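 TR-UAS-bla GripTite HEK 293 cells (2500/well, medium with 2% charcoal/dextran FBS) were treated in agonist mode for 18 h at 37 C, titrated. Beta-lactamase was read by CCF4 ratio after 2 h; normalized to 10 nM T3 (100%) and DMSO, Hill-fitted for EC50 and efficacy.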

[14] = qHTS assay for small molecule antagonists of retinoid X receptor alpha signaling (AID 588546; active = well fitted inhibition curve with a large enough effect in the signal ratio, with a control signal flat, not every such curve was filed as active; the % refers to the signal ratio;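 also: cells stimulated with 9-cis-retinoic acid as agonist; % is scaled to controls: 0 for no effect and ±100 for the full control effect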); settings: HEK293T RXRa-UAS-bla, beta-lactamase ratio, antagonist mode; measured here: W530 green channel, cytotoxicity proxy
Procedure, shortened: (§2)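 Beta-lactamase reporter inhibition, read as CCF4 fluorescence ratio (ex 405, em 460/530 nm) after 2 h at RT. HEK293T UAS-bla cells, 2500/well, were stimulated with 9-cis-RA at 500 or 100 nM final alongside test compound for 18 h at 37 C.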

[15] = biological target: Retinoic acid receptor RXR-alpha (Homo sapiens) (UniProt P19793); assay: as above; settings: HEK293T RXRa-UAS-bla, beta-lactamase ratio, antagonist mode
Procedure, shortened: as §2

[16] = qHTS assay for small molecule agonists of the antioxidant response element (ARE) signaling pathway (AID 651741; active = well fitted activation curve with a large enough effect in the signal ratio; the % refers to the signal ratio; also: potency is read from the fitted curve at half-maximal effect; as to activation: % of control where 0% means no effect)
Procedure, shortened: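 Stably integrated ARE-beta-lactamase reporter HepG2 cells; 16 h compound incubation, 37 C; LiveBLAzer FRET substrate 2 h at room temperature; fluorescence intensity.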

[17] = qHTS assay for small molecule activators of the p53 signaling pathway (AID 651743; active = well fitted activation curve with a large enough effect in the signal ratio, not every such curve was filed as active; the % refers to the signal ratio; also: series mostly up to about 92 µM; % of control where 0% means no effect); settings: HCT-116 p53RE-bla, beta-lactamase FRET ratio, 16 h; activation: stronger effect = higher value
Procedure, shortened: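 Following 16 hours of compound exposure at 37 C, HCT-116 cells bearing the p53RE-bla reporter were loaded with LiveBLAzer B/G FRET substrate for 2 hours at room temperature and fluorescence intensity was recorded.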

[18] = qHTS assay for environmental chemicals that activate the Aryl hydrocarbon Receptor (AhR) signaling pathway (AID 651777; active = well fitted curve in the direction sought with a large enough effect; an effect the other way counts as inactive or inconclusive; also: nearly all actives have a fitted effect of over 15% in size; also: potency is read from the fitted curve at half-maximal effect; as to activation: % of control where 0% means no effect); settings: 1A2-DRE human hepatoma cells, luciferase, 24 h; activation: stronger effect = higher value
Procedure, shortened: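 Stable CYP1A2 promoter/DRE-luciferase human hepatoma line treated 24 hr; One-Glo luminescence, 30 min RT.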

[19] = biological target: Peroxisome proliferator-activated receptor alpha (Homo sapiens) (UniProt Q07869); assay: qHTS assay for small molecule agonists of the peroxisome proliferator-activated receptor alpha (PPARalpha) signaling pathway (AID 651778; active = well fitted curve in the direction sought with a large enough effect; an effect the other way counts as inactive or inconclusive; also: % of control where 0% means no effect); settings: PathHunter PPARalpha complementation, chemiluminescence, 6 h; max response: stronger effect = higher value
Sequence of Peroxisome proliferator-activated receptor alpha (Homo sapiens) (Q07869 whole entry, looked up, the tested form may be a part): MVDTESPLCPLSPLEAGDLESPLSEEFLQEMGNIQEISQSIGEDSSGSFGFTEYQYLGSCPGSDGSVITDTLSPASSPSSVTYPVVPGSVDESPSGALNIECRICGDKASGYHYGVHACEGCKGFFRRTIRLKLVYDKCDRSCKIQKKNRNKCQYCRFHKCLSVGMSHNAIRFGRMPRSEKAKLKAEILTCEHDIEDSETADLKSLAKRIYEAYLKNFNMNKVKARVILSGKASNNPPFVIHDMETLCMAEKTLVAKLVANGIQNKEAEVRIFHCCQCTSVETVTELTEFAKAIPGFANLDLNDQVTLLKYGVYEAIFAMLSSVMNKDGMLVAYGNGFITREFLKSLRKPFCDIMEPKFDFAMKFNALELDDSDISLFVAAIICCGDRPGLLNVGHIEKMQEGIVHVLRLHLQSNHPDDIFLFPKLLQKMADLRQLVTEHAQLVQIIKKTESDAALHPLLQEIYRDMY
Procedure, shortened: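 Enzyme-fragment complementation assay in which ligand-bound PPARalpha translocates and forms an active enzyme that generates chemiluminescence. Cells were plated overnight, exposed to compound for 6 hr at 37 C, and then given detection reagent for 60 min at room temperature.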

[20] = qHTS assay for small molecule agonists of the antioxidant response element (ARE) signaling pathway measured by Nrf2-dependant transcriptional activity (AID 720636; active = well fitted curve in the direction sought with a large enough effect in the repeat runs; an effect the other way counts as inactive or inconclusive;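 also: HepG2 cells with an ARE-driven luciferase reporter; % of control where 0% means no effect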)
Procedure, shortened: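 Reporter gene assay, HepG2 ARE-luc: 16 hr compound, 37 C, 5% CO2; read-out luciferase luminescence.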

[21] = qHTS assay for small molecule agonists of the antioxidant response element (ARE) signaling pathway measured by Nrf2-dependant transcriptional activity - cell viability counter screen (AID 720653; active = well fitted curve in the direction sought with a large enough effect in the repeat runs; an effect the other way counts as inactive or inconclusive; also: % is scaled to controls: 0 for no effect and ±100 for the full control effect); settings: ARE-bla HepG2 viability, CellTiter-Glo ATP luminescence, 16 h; max response: stronger effect = lower value
Procedure, shortened: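 ARE-bla HepG2 cells treated with compounds for 16 h at 37C; this counter screen measures viability as intracellular ATP by CellTiter-Glo luminescence after 30 min at room temperature.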

[22] = qHTS assay for cell viability of HEK293 cells (AID 743288; active = well fitted curve in the direction sought with a large enough effect; an effect the other way counts as inactive or inconclusive; also: % is scaled to controls: 0 for no effect and ±100 for the full control effect; nearly all actives have a fitted effect of over 50% in size); settings: ATP luminescence (CellTiter-Glo), 18 h; max response: stronger effect = lower value
Procedure, shortened: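 ATP luminescence (CellTiter-Glo) reports metabolically competent cell number after parental HEK293 cells, 2,000/well, were treated with DMSO-dissolved compounds for 18 h at 37 C; reagent incubation 30 min, room temperature.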

[23] = qHTS assay for cell viability of the p53RE-bla HCT-116 cell line (AID 743292; active = well fitted curve in the direction sought with a large enough effect; an effect the other way counts as inactive or inconclusive; also: % is scaled to controls: 0 for no effect and ±100 for the full control effect; nearly all actives have a fitted effect of over 55% in size)
Procedure, shortened: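 Readout: CellTiter-Glo luminescence after 30 min RT. Treatment: compounds in DMSO, 16 h, 37 C. Cells: CellSensor p53RE-bla HCT-116, 4,000/well, preincubated 5 h.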

[24] = biological target: Nuclear receptor subfamily 1 group I member 2 (Rattus norvegicus) (UniProt Q9R1A7); assay: qHTS assay for small molecule activators of the rat pregnane X receptor (rPXR) signaling pathway (AID 651751; call rule not given here; also: 0% is about no effect); settings: rPXR reporter cells, luciferase (One-Glo), 24 h
Sequence of Nuclear receptor subfamily 1 group I member 2 (Rattus norvegicus) (Q9R1A7 whole entry, looked up): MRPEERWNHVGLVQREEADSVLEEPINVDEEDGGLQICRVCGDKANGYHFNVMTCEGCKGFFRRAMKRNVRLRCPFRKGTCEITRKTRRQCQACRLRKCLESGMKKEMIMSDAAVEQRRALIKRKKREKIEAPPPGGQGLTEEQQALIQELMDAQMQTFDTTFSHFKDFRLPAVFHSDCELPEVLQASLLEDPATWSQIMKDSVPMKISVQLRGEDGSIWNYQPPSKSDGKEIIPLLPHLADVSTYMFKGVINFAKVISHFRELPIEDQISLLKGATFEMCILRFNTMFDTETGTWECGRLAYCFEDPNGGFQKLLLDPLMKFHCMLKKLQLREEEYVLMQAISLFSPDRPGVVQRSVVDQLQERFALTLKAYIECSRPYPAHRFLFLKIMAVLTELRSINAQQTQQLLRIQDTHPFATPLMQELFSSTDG

[25] = qHTS assay for small molecule activators of the human pregnane X receptor (PXR) signaling pathway (AID 720659; call rule not given here; also: 0% is about no effect)
[26] = biological target: Androgen receptor (Homo sapiens) (UniProt P10275); assay: qHTS assay for small molecule agonists of androgen receptor signaling (AID 588515; active = well fitted curve in the direction sought with a large enough effect in the signal ratio, with a control signal flat; the % refers to the signal ratio; also: % is scaled to controls: 0 for no effect and ±100 for the full control effect); settings: AR-UAS-bla HEK293, beta-lactamase ratio, agonist 16 h; stronger effect = higher value
Procedure, shortened: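 Stimulation of an AR-responsive β-lactamase reporter in GripTite HEK293 cells was measured after 16 h compound exposure at 37 °C, via CCF4 fluorescence after 2 h RT. EC50 from Hill fits, normalized to R1881 at 30 nM.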

[27] = biological target: Peroxisome proliferator-activated receptor gamma (Homo sapiens) (UniProt P37231); assay: qHTS assay for small molecule antagonists of peroxisome proliferator-activated receptor gamma signaling (AID 588537; active = well fitted inhibition curve with a large enough effect in the signal ratio, with a control signal flat, not every such curve was filed as active; the % refers to the signal ratio;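 also: reporter cells co-stimulated with 50 nM rosiglitazone agonist during compound treatment; % of control where 0% means no effect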)
Procedure, shortened: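 Fluorescence at 460 and 530 nm (405 nm excitation) reported beta-lactamase cleavage of CCF4 after 2 h room-temperature loading. HEK293 reporter cells in 1% charcoal/dextran-treated FBS had received compound and rosiglitazone for 16 h.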

[28] = biological target: Thyroid hormone receptor beta (Homo sapiens) (UniProt P10828); assay: qHTS assay for small molecule antagonists of thyroid hormone receptor beta signaling (AID 588547; active = well fitted inhibition curve with a large enough effect in the signal ratio, with a control signal flat, not every such curve was filed as active; the % refers to the signal ratio); settings: TR-UAS-bla HEK293, beta-lactamase ratio, antagonist mode, 18 h
Procedure, shortened: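 TR-UAS-bla GripTite HEK293 cells in 2% charcoal/dextran FBS medium; compounds 0.59 nM to 92 uM with T3 at 0.4nM final, 18 h at 37 C. Beta-lactamase read by CCF4 fluorescence (460/530 nm); Hill fits gave IC50 and efficacy.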

[29] = qHTS assay for small molecule activators of the nuclear factor-kappa B (NF-kB) signaling pathway (AID 651749; active = well fitted activation curve with a large enough effect in the signal ratio; the % refers to the signal ratio; also: series mostly up to about 77 µM; % of control where 0% means no effect); settings: NF-kB-bla ME-180 cells, beta-lactamase FRET ratio, 16 h; activation: stronger effect = higher value
Procedure, shortened: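 In this qHTS format, compounds acting as activators increase NF-kB-driven beta-lactamase in ME-180 cells, measured as disrupted FRET after 16 hr exposure at 37C and 5% CO2.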

Sequence of Bile acid receptor (Homo sapiens) (Q96RI1 whole entry, looked up): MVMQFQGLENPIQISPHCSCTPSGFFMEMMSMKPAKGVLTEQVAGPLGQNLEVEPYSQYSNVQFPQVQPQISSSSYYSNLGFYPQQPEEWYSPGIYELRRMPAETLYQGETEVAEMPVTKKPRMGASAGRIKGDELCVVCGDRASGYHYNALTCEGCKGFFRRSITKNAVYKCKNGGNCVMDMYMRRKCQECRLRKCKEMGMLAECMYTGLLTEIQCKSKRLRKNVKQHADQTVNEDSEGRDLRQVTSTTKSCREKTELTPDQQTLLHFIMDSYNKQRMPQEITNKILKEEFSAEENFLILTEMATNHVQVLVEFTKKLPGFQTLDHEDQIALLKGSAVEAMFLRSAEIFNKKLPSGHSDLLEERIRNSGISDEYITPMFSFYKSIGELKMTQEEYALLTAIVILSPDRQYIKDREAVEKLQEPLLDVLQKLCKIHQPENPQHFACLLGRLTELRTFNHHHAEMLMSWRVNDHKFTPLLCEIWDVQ

CCNc1nc(NC(C)C)nc(OC)n1
24.4%: max response [6]
-5.81%: max response [11]
-8.69%: max response [14]
inactive: Potency [1] | activation [2] -2.29% | activation [3] -1.69% | Potency [4] | outcome [5] | Potency [7] | Potency [8] | Potency [9] | outcome [10] | Potency [12] | Potency [13] | max response [15] 2.56% | Potency [16] | activation [17] -0.985% | activation [18] 0.686% | max response [19] -1.03% | Potency [20] | max response [21] 6.46% | max response [22] 0.985% | Potency [23] | max response [24] 0.846% | outcome [25]

CNC(=O)N(C)c1nc2ccccc2s1
inactive: activation [26] -11.3% | Potency [1] | activation [2] 4.82% | Potency [4] | Potency [8] | Potency [27] | Potency [9] | outcome [10] | Potency [12] | Potency [13] | max response [15] -2.41% | activity change % (negative = inhibition) [28] 9.18% | activation [29] 0.981% | max response [19] -2.93% | max response [22] -16.4% | Potency [23]
0.29%: max response [14]
active: Potency [16] 27.3 µM | Potency [18] 44.7 µM

COCC(=O)N(c1c(C)cccc1C)N1CCOC1=O
-6.17%: max response [6]
-10.4%: max response [14]
-6.63%: max response [11]
inactive: Potency [1] | activation [2] -0.109% | outcome [5] | Potency [7] | Potency [9] | outcome [10] | Potency [12] | Potency [13] | max response [15] 4.82% | Potency [16] | activation [17] -3.26% | activation [29] -1.88% | max response [19] 0.278% | Potency [20] | max response [21] 1.06% | max response [22] 2.38% | Potency [23] | max response [24] 3.21% | outcome [25]

C[Si](Cn1cncn1)(c1ccc(F)cc1)c1ccc(F)cc1
inactive: activation [2] 2.34% | Potency [27] | Potency [9] | outcome [10] | Potency [13] | activation [17] -4.21% | activation [18] 6.54% | max response [19] -0.864% | Potency [20] | max response [21] -21.1%
active: Potency [1] 22.4 µM

Clc1ccc(C2(Cn3cncn3)CC(Br)CO2)c(Cl)c1 (stereo unspecified)
-1.33%: max response [14]
6.2%: max response [11]
inactive: Potency [1] | activation [3] -0.813% | Potency [4] | outcome [5] | Potency [7] | Potency [8] | Potency [27] | Potency [9] | outcome [10] | Potency [12] | Potency [13] | max response [15] -17.6% | activity change % (negative = inhibition) [28] -0.525% | activation [17] 1.75% | activation [29] -2.79% | activation [18] 0.536% | max response [19] 0.204% | Potency [20] | max response [21] -3.86% | max response [22] -20.3% | Potency [23]
30.9%: max response [6]
